Measured values from PubChem BioAssay (NCI).
This is part of a sample that, as a whole, favours compounds with a hit. Of some 79,000 tested, about 15% had one in any assay. Activity calls are given as the source filed them. Rule as the data show it: active = growth inhibition above about 70%; inactive = the rest.

How the values were obtained:
[1] = NCI Yeast Anticancer Drug Screen. Data for the rad52 strain (AID 147);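 also: 0% = growth of vehicle-treated control cultures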; settings: S. cerevisiae rad52 mutant growth inhibition, active compounds read high
Outline: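 Growth of repair-deficient yeast cells was compared between compound-treated and vehicle-treated cultures to give percent inhibition.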

[2] = NCI Yeast Anticancer Drug Screen. Data for the rad50EPP+ strain (AID 151);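 also: 0% = growth of vehicle-treated control cultures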; settings: S. cerevisiae rad50 mutant strain, active compounds read high
Outline: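 Measured: growth inhibition of rad50EPP+ yeast. Reference: vehicle-treated controls. Screen uses strains with defined genetic alterations in DNA damage repair or cell cycle control.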

[3] = NCI Yeast Anticancer Drug Screen. Data for the rad50 strain (AID 155);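 also: 0% = growth of vehicle-only cultures of the same strain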; settings: S. cerevisiae rad50 strain growth inhibition, active compounds read high
Outline: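 Relative growth inhibition (compound vs vehicle) was measured in yeast with a defined repair-gene alteration.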

[4] = NCI Yeast Anticancer Drug Screen. Data for the mec2-1 strain (AID 157); settings: S. cerevisiae mec2-1 strain, active compounds read high
Outline: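 Compounds were applied to mec2-1 yeast cells. Their growth was then compared with that of vehicle-treated cultures to give growth inhibition.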

[5] = NCI Yeast Anticancer Drug Screen. Data for the rad14 strain (AID 159);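 also: 0% = growth of vehicle-treated control cultures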; settings: S. cerevisiae rad14 strain growth inhibition, active compounds read high
Outline: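 Screen for anticancer potential: a yeast strain altered in DNA damage repair is grown with compound, and reduced growth is quantified against vehicle controls.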

[6] = NCI Yeast Anticancer Drug Screen. Data for the sgs1 mgt1 strain (AID 161);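 also: 0% = growth of cultures given vehicle only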; settings: S. cerevisiae sgs1 mgt1 strain, active compounds read high
Outline: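 Compounds are added to genetically altered yeast, and growth is compared with cultures given vehicle alone to give percent inhibition.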

[7] = NCI Yeast Anticancer Drug Screen. Data for the CLN2oe strain (AID 163);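 also: 0% = growth of vehicle-only control cultures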; settings: S. cerevisiae CLN2oe strain, active compounds read high
Outline: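 Cells of an engineered yeast line with disturbed cell-cycle regulation are treated with compound. Inhibition of growth is then calculated relative to the vehicle-treated reference.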

[8] = NCI Yeast Anticancer Drug Screen. Data for the cln2 rad14 strain (AID 165);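 also: 0% = growth equal to vehicle treated cultures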; settings: S. cerevisiae cln2 rad14 strain, active compounds read high
Outline: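 Strain: cln2 rad14 yeast, altered in cell cycle control and DNA damage repair. Read-out: growth inhibition vs vehicle.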

[9] = NCI Yeast Anticancer Drug Screen. Data for the bub3 strain (AID 167); settings: S. cerevisiae bub3 mutant strain, active compounds read high
Outline: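 Screening used yeast with an engineered genetic alteration affecting cell cycle control. Compound-exposed cultures were compared with vehicle cultures, and reduced growth was taken as inhibition.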

[10] = NCI Yeast Anticancer Drug Screen. Data for the wt2 strain (AID 169);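 also: 0% = growth of vehicle-treated yeast cultures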; settings: S. cerevisiae wt2 strain growth inhibition, active compounds read high
Outline: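 Growth of compound-treated yeast is measured and expressed as inhibition relative to vehicle-only controls.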

[11] = NCI Yeast Anticancer Drug Screen. Data for the mlh1 strain (AID 171);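 also: 0% = growth of vehicle-treated control cultures of the same strain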; settings: S. cerevisiae mlh1 strain growth inhibition, active compounds read high
Outline: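 Test agents were incubated with yeast bearing a defined DNA damage repair or cell cycle control alteration; values are growth inhibition normalised to vehicle-treated cultures.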

[12] = NCI Yeast Anticancer Drug Screen. Data for the sgs1 strain (AID 173);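 also: 0% = growth of vehicle-only control cultures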; settings: S. cerevisiae sgs1 mutant, active compounds read high
Outline: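 Strain with an altered DNA repair or cell cycle pathway exposed to compound. Growth then measured. Value = inhibition versus vehicle control.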

[13] = NCI Yeast Anticancer Drug Screen. Data for the mlh1 rad18 strain (AID 175); settings: S. cerevisiae mlh1 rad18 strain growth inhibition, active compounds read high
Outline: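 A repair-deficient yeast strain is exposed to test compound, and growth is scored relative to vehicle-treated controls.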

[14] = NCI Yeast Anticancer Drug Screen. Data for the rad18 strain (AID 177); settings: S. cerevisiae rad18 mutant growth inhibition, active compounds read high
Outline: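 DNA-repair-defective yeast; compound treatment; growth inhibition scored against vehicle.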

[15] = NCI Yeast Anticancer Drug Screen. Data for the wt1 strain (AID 149);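 also: 0% = growth of vehicle-treated wt1 cultures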; settings: S. cerevisiae wt1 strain (SPY 50644) growth inhibition, active compounds read high
Outline: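 Using yeast strain wt1, compound-induced growth inhibition was determined against vehicle-treated cultures.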

[16] = at 5.0 µM (retest, dose inferred, filed as 0.5)
[17] = at 50.0 µM (retest, dose inferred, filed as 5.0)

Measured: growth inhibition

CCCCCCCCCCCCCCCCNC(=O)/C(=C\c1ccc(Cl)c(Cl)c1)NC(=O)c1ccccc1
active: [1]; at 100.0 µM 77% | [2]; at 100.0 µM 74% | [3]; [17] 75% | [3]; at 50.0 µM 93.2% | [4]; at 50.0 µM 94.2% | [9]; at 50.0 µM 88.8% | [9]; at 100.0 µM 87% | [13]; at 50.0 µM 89.2%
inactive: [1]; at 1.2 µM 21% | [1]; at 3.7 µM 8% | [1]; at 11.0 µM 18% | [1]; at 33.0 µM 11% | [2]; at 1.2 µM 2% | [2]; at 3.7 µM 6% | [2]; at 11.0 µM 6% | [2]; at 33.0 µM 34% | [3]; at 1.2 µM -2% | [3]; at 3.7 µM 0% | [3]; [16] 14% | [3]; at 11.0 µM -2% | [3]; at 33.0 µM -4% | [3]; at 100.0 µM 49% | [4]; at 1.2 µM 11% | [4]; at 3.7 µM -5% | [4]; [16] 8% | [4]; at 11.0 µM -7% | [4]; at 33.0 µM -2% | [4]; [17] 29% | [4]; at 100.0 µM 33% | [5]; at 1.2 µM -1% | [5]; at 3.7 µM 0% | [5]; at 11.0 µM -4% | [5]; at 33.0 µM 4% | [5]; at 100.0 µM 43% | [6]; [16] -5% | [6]; [17] 13% | [6]; at 50.0 µM 55% | [7]; at 1.2 µM -11% | [7]; at 3.7 µM -7% | [7]; at 11.0 µM -6% | [7]; at 33.0 µM -13% | [7]; at 100.0 µM 52% | [8]; [16] 46% | [8]; [17] -10% | [8]; at 50.0 µM 59.2% | [9]; at 1.2 µM -3% | [9]; at 3.7 µM -4% | [9]; [16] 3% | [9]; at 11.0 µM -6% | [9]; at 33.0 µM -7% | [9]; [17] 43% | [10]; at 1.2 µM 0% | [10]; at 3.7 µM 1% | [10]; at 11.0 µM 0% | [10]; at 33.0 µM 5% | [10]; at 100.0 µM 69% | [11]; at 1.2 µM 0% | [11]; at 3.7 µM -1% | [11]; at 11.0 µM -3% | [11]; at 33.0 µM -5% | [11]; at 100.0 µM 47% | [12]; at 1.2 µM 2% | [12]; at 3.7 µM 5% | [12]; at 11.0 µM 5% | [12]; at 33.0 µM 14% | [12]; at 100.0 µM 49% | [13]; [16] 10% | [13]; [17] 31% | [14]; at 1.2 µM 7% | [14]; at 3.7 µM 7% | [14]; at 11.0 µM 26% | [14]; at 33.0 µM 24% | [14]; at 100.0 µM 67%

Nc1ccc2c(c1)sc1ccccc12
inactive: [15]; at 1.2 µM -5% | [15]; at 3.7 µM -7% | [15]; at 11.0 µM -10% | [15]; at 33.0 µM -11% | [2]; at 1.2 µM 1% | [2]; at 3.7 µM 13% | [2]; at 11.0 µM 38% | [3]; at 1.2 µM -20% | [3]; at 3.7 µM -1% | [3]; [16] -153% | [3]; at 11.0 µM 9% | [3]; at 33.0 µM 46% | [3]; [17] 54% | [4]; at 1.2 µM 1% | [4]; at 3.7 µM 0% | [4]; [16] -52% | [4]; at 11.0 µM -6% | [4]; at 33.0 µM 4% | [4]; [17] -24% | [4]; at 50.0 µM 33% | [5]; at 1.2 µM -3% | [5]; at 3.7 µM -6% | [5]; at 11.0 µM -1% | [5]; at 33.0 µM 15% | [6]; [16] -68% | [6]; [17] 40% | [6]; at 50.0 µM 63.1% | [7]; at 1.2 µM -2% | [7]; at 3.7 µM -5% | [7]; at 11.0 µM -3% | [7]; at 33.0 µM -5% | [8]; [16] -60% | [8]; [17] -50% | [8]; at 50.0 µM -13.4% | [9]; at 1.2 µM -6% | [9]; at 3.7 µM -4% | [9]; [16] -59% | [9]; at 11.0 µM 3% | [9]; at 33.0 µM 18% | [9]; [17] 40% | [10]; at 1.2 µM -1% | [10]; at 3.7 µM -2% | [10]; at 11.0 µM -4% | [10]; at 33.0 µM 0% | [11]; at 1.2 µM 9% | [11]; at 3.7 µM -4% | [11]; at 11.0 µM -5% | [11]; at 33.0 µM 21% | [12]; at 1.2 µM -1% | [12]; at 3.7 µM -1% | [12]; at 11.0 µM -2% | [12]; at 33.0 µM 46% | [13]; [16] -122% | [13]; [17] 38% | [14]; at 1.2 µM 0% | [14]; at 3.7 µM 6% | [14]; at 11.0 µM 27% | [14]; at 33.0 µM 56%
active: [15]; at 100.0 µM 99% | [2]; at 33.0 µM 89% | [2]; at 100.0 µM 98% | [3]; at 50.0 µM 85.4% | [3]; at 100.0 µM 99% | [4]; at 100.0 µM 99% | [5]; at 100.0 µM 98% | [7]; at 100.0 µM 95% | [9]; at 50.0 µM 92.5% | [9]; at 100.0 µM 99% | [10]; at 100.0 µM 99% | [11]; at 100.0 µM 99% | [12]; at 100.0 µM 99% | [13]; at 50.0 µM 94.2% | [14]; at 100.0 µM 99%
